PMP22 txn prim = Cell-based coincidence reporter assay to measure PMP22 gene transcription in S16 Pmp22-F2sN cells - Primary screen; S16 Pmp22-F2sN Schwann cells, FLuc/NLuc coincidence luminescence, 24 h; Potency, µM (series often up to 57.5 µM), inactives show at the highest dose activity change, negative = inhibition, most hits filed as inhibitors; 43,000 tested, 2% active; active means clear falling dose curves in both reporters; inconclusive means both reporters move, but less clearly or upward; inactive means either reporter flat; the % is the NLuc reporter signal; further: on the % scale 0 is the no-effect control and ±100 the full control effect
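Schwann cells carrying the coincidence reporter were exposed to library compounds for 24 h at 37C, then lysed and read for FLuc and, after quenching, NLuc luminescence on a CCD imager.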
S16 viability = Cell viability qHTS assay in S16 Pmp22-F2sN cells | Potency, µM (titrated, usually from 57.5 µM), for the others: at the top dose activity change, negative = cytotoxicity, actives largely listed as cytotoxic | S16 Pmp22-F2sN Schwann cells (luciferase reporters placed in the Pmp22 gene) viability, CellTiter-Glo, 24 h | 43,000 tested, 0.48% active; further: on the % scale 0 is the no-effect control and ±100 the full control effect; nearly all actives have a fitted effect of over 65% in size
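Seed 500-1,000 S16 Pmp22-F2sN cells per well in phenol-red-free DMEM with 10% heat-inactivated FBS; pin-add 23 nL compound; incubate 24 h at 37C; add CellTiter-Glo, wait 15 min protected from light; read luminescence.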
mTORC1 inh = Acumen qHTS Assay for Inhibitors of the mTORC1 Signaling Pathway in MEF (Tsc2-/-, p53-/-) Cells: Sytravon | Tsc2-/- p53-/- MEF, phospho-rpS6 immunofluorescence/PI, 24 h | Potency, µM (doses to about 38.3 µM), without a hit: at the highest dose activity change, negative = inhibition, usual class: inhibitors | 44,000 tested, 0.78% active | AID 493208, 2011;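 further: plate controls were DMSO for no effect and rapamycin for full effect; nearly all actives have a fitted effect of over 50% in size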
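Plate MEFs (Tsc2-/-, p53-/-, empty vector) in DMEM/10% FBS; after 24 h add compound, incubate 24 h at 37 degree Celsius; fix in PFA/TX-100, block, stain phospho-rpS6 and 10 uM PI; scan at 488 nm; report % positive cells.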
HTT promoter inh = Primary qHTS for Identification of Small Molecule Inhibitors of Huntingtin Promoter Activity; HEK293 HTT promoter firefly luciferase reporter, 24 h; Potency, µM (titrated, usually from 57.5 µM), without a hit: at the highest dose activity change, negative = inhibition, hits mostly inhibitors; 48,000 tested, 0.93% active; AID 1508623, 2021; further: nearly all actives have a fitted effect of over 50% in size
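HEK293 luciferase promoter-reporter cells (2,500/well) plated 24 h, then compounds added at up to 57.5 uM final for 24 h at 37 °C. Firefly luminescence by Dual-Glo, normalized to vehicle (0%) and zero RLU (-100%).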
HTT-AS promoter = Primary qHTS for Identification of Small Molecule Activators of Huntingtin-Antisense Promoter Activity; HEK293 HTT-AS promoter firefly luciferase reporter, 24 h; response scale: percent change from vehicle, -100% = no light; Potency, µM (doses to about 57.5 µM), without a hit: at the top dose activity change, positive = activation, hits mostly activators; 48,000 tested, 0.24% active; further: nearly all actives have a fitted effect of over 55% in size
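HEK293 cells carrying firefly luciferase reporters were seeded at 2,500 per well in Opti-MEM and cultured for 24 h. They were then treated with compounds at up to 57.5 uM final for 24 h at 37 degrees C before Dual-Glo luminescence readout.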
The depositor's hits bear a star; ? = inconclusive; nt = no result given; [ ] = remark or other dose. This is a sample that favours compounds with a hit; in the whole collection about 3.6% have one here. Unless noted, the call rests on the fitted dose curve; in most records, active means well fitted curve in the direction sought with a large enough effect; inconclusive means small, poorly fitted or top-dose-only effect, or another doubt; inactive means no such curve, though single readings can be large; an effect the other way counts as inactive or inconclusive. Potency means the concentration at half of the fitted maximal effect.

SMILES	PMP22 txn prim	S16 viability	mTORC1 inh	HTT promoter inh	HTT-AS promoter
COc1ccccc1Nc1nn2c(=O)c3ccc(C(=O)NCCc4ccccc4)cc3nc2s1	5.6µM*	8.9µM*	?	7.1µM*	-73%
Cc1ccc(-c2cc3ncc4c(n3n2)-c2ccccc2OC4)cc1	1%	-5%	-9%	41%	?
CC(Oc1ccc(Br)cc1)C(=O)Nc1ncn[nH]1 (stereo not drawn)	-1%	-3%	6%	-7%	-7%
Cc1ccc(NC(=O)c2c(C)oc3ccc(O)c(CN(C)Cc4ccccc4)c23)c(C)c1	?	-27%	15µM*	-23%	-25%
CCn1c(=O)sc2cc(NS(=O)(=O)c3ccc(F)c(C)c3)ccc21	?	-15%	-17%	14µM*	-52%
CSc1ccc(CCNC(=O)C(C)n2nc(C)c3sc4ccccc4c3c2=O)cc1 (stereo not drawn)	3%	4%	0.52µM*	-5%	-12%
CC1C(=O)N2CCCc3cc(S(=O)(=O)Nc4ccc(Br)cc4F)cc1c32 (stereo not drawn)	4%	-2%	13µM*	-9%	-15%
CC[C@@H](C)[C@H](NC(=O)[C@H](CC1CCCCC1)NC(=O)c1ccno1)C(=O)N1CCC2(CCc3ccccc32)CC1	nt	nt	nt	-9%	-21%
Cc1oc(-c2ccccc2F)nc1CSCC(=O)N1CCN(c2ccccc2)CC1	?	?	-10%	22µM*	-64%
Cc1cc2nc(-c3cccc(NC(=O)COc4ccc(Cl)c(C)c4)c3)oc2cc1C	?	0%	2%	41%	?
CCCCN(CC)C(=O)CSc1nc2n[nH]c(C)c2c(=N)n1-c1cccc(Cl)c1	13µM*	?	-3%	?	-47%
CSc1cccc(Nc2ncc3cc(-c4c(Cl)cccc4Cl)c(=O)n(C)c3n2)c1	nt	nt	nt	0%	0%
CC[C@H](C)n1cc(C)c2c(C(=O)NCc3c(C)cc(C)[nH]c3=O)cc(-c3ccc(N4CCNCC4)nc3)cc21	nt	nt	nt	-4%	-3%
CC1(C)CC(=O)c2c(C(F)(F)F)nn(-c3ccc(C(N)=O)c(NC4CCC(O)CC4)c3)c2C1 (stereo not drawn)	nt	nt	nt	?	-62%
Nc1nc(F)nc2c1ncn2[C@@H]1O[C@H](COP(=O)(O)O)[C@@H](O)[C@H]1O	nt	nt	nt	27%	6%
CCSc1ccccc1C(=O)Nc1ccc(-c2nc3ccccc3s2)c(O)c1	-20%	?	2.9µM*	30%	?
Cc1cc(C(=O)C(=O)Nc2nnc(C(C)C)s2)c(C)n1-c1ccccc1	-8%	-7%	0%	6.3µM*	-86%
c1ccc2c(Oc3nc(Nc4ccc(N5CCOCC5)cc4)c4ncn(C5CCCCC5)c4n3)cccc2c1	nt	nt	nt	0%	-10%
COc1ccc(C(=O)NCCn2cc(SCc3cccc(F)c3)c3ccccc32)cc1OC	?	-22%	5%	25µM*	-58%
COc1ccc(-c2nc(CSCC(=O)N3CCN(c4ccccc4F)CC3)c(C)o2)cc1	?	?	-8%	28µM*	-66%
COc1ccc(N2CCN(C(=O)c3cccc(-n4c(C)nc5cccnc54)c3)CC2)cc1	?	-18%	-12%	?	-22%
CC(C)C(=O)Nc1cccc(C(F)(F)F)c1	nt	nt	nt	-3%	0%
O=C(Nc1ccc(SC(F)F)cc1)c1cc(-c2ccc3c(c2)OCCO3)on1	?	-10%	0%	10µM*	-64%
CC(=O)N1c2c(cc(Br)cc2S(=O)(=O)Nc2ccccc2C)CC1C (stereo not drawn)	?	6%	-1%	-23%	-25%
COC(=O)Nc1ccc(-c2nc(N3CCOCC3)c3cnn(C4CCN(Cc5cccnc5)CC4)c3n2)cc1	nt	nt	nt	?	-29%
SMILES	PMP22 txn prim	S16 viability	mTORC1 inh	HTT promoter inh	HTT-AS promoter
COc1cc(OC)cc(C(=O)Nc2ccc(-c3nc4ccccc4s3)c(C)c2)c1	11%	3%	-2%	36%	25%
Cc1cc(NC(=O)c2ccccc2F)ccc1-c1nc2ccccc2s1	-3%	-2%	-7%	49%	0.89µM*
COc1ccc(CNS(=O)(=O)c2ccc(-c3cc(C(F)(F)F)on3)s2)cc1OC	20µM*	?	-10%	?	-64%
CN1CCC[C@H]1CCO[C@](C)(c1ccccc1)c1ccc(Cl)cc1	nt	nt	nt	12%	-16%
CCc1ccc(C(=O)CC2(O)C(=O)N(CCc3ccccc3)c3ccc(Cl)cc32)cc1 (stereo not drawn)	?	20µM*	?	?	-49%
Cc1cc(C)cc(NC(=O)c2ccc3c(c2)nnn3C2CCCC2)c1	?	11µM*	-23%	?	-25%
CC(C)C(=O)Nc1cccc(C2CN3CCSC3=N2)c1 (stereo not drawn)	nt	nt	nt	-3%	-9%
COc1ccc(S(=O)(=O)NCC(c2ccco2)S(=O)(=O)c2cccs2)cc1F (stereo not drawn)	15µM*	13µM*	-5%	?	-16%
Nc1ncnc2c1c(-c1cccc(OCc3ccccc3)c1)cn2C1CC(CN2CCC2)C1 (stereo not drawn)	nt	nt	nt	-8%	-1%
Cc1ccc(CCNC(=O)c2ccc3nc(N4CCC(C)CC4)sc3c2)cc1	0%	20%	2%	0.35µM*	-73%
CC[C@H]1OC(=O)[C@H](C)[C@@H](O[C@H]2C[C@@](C)(OC)[C@@H](O)[C@H](C)O2)[C@H](C)[C@@H](O[C@@H]2O[C@H](C)C[C@H](N(C)C)[C@@H]2O)[C@](C)(O)C[C@@H](C)CN(C)[C@H](C)[C@@H](O)[C@]1(C)O	nt	nt	nt	-2%	-8%
COc1cccc2cc(C(=O)Nc3ccc(CC(=O)O)cc3)c(=O)oc12	-17%	4%	-5%	0.28µM*	-90%
O=C(NCCCN1CCN(c2ccc(F)cc2)CC1)Nc1ccc(Cl)cc1	?	?	?	-24%	-26%
c1ccc(-c2cc3ncc4c(n3n2)-c2ccccc2OC4)cc1	?	-2%	1%	67%	1.6µM*
COc1ccccc1Nc1c2c(nc3ccc(NC(=O)c4ccc(N(C)C)cc4)cc13)CCCC2	?	?	5.2µM*	?	-42%

Source: PubChem BioAssay
